Shown are actives, neighbours in structure and some others; about 3.2% of the full set was active somewhere.
rCAG binder: r(CAG) repeat RNA binding; TO-PRO-1 dye displacement fluorescence; inhibition, % at 3 µM; 1.3% of 370,000 active; AID 651821;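 active = inhibition above the plate cutoff, the mean of all test compounds on that plate plus 3 SD, cut at about 35% in these data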;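 note: 0% = DMSO alone and 100% = 100 µM mitoxantrone as full dye displacement; higher means more dye released from RNA so lower well fluorescence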
NadD block: blocks S. aureus nicotinate mononucleotide adenylyltransferase; purified NadD enzyme, colorimetric absorbance read-out; inhibition, % at 20 µM; 0.78% of 360,000 active; in the data active = inhibition above about 26%
bovine MsrA act: activators of bovine methionine sulfoxide reductase A. purified bovine MsrA, absorbance read-out. 0.3% of 360,000 active. activation, % at 10.6 µM; in the data active = activation above about 7.5%;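 note: 0% = vehicle and 100% = reference activator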
MsrA inh: bovine MsrA inhibition; 0.75% of 360,000 active; purified bovine MsrA, absorbance read-out; inhibition, % at 15.5 µM; in the data active = inhibition above about 4.5%;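 note: 0% = vehicle wells with enzyme and 100% = reference inhibitor wells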
DSG3 Ab inh: human desmoglein-3 autoantibody binding inhibition | DSG3-coupled beads, scFv-anti-DSG3-GFP binding, flow cytometry; active compounds read low | AID 588358 | binding (percent of control), % at 10 µM | 0.48% of 310,000 active | P32926;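 active = binding more than 3 SD below its plate's average and above zero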;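 note: hits lower antibody fragment binding to DSG3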
Target sequence (P32926 whole entry, looked up, the tested form may be a part): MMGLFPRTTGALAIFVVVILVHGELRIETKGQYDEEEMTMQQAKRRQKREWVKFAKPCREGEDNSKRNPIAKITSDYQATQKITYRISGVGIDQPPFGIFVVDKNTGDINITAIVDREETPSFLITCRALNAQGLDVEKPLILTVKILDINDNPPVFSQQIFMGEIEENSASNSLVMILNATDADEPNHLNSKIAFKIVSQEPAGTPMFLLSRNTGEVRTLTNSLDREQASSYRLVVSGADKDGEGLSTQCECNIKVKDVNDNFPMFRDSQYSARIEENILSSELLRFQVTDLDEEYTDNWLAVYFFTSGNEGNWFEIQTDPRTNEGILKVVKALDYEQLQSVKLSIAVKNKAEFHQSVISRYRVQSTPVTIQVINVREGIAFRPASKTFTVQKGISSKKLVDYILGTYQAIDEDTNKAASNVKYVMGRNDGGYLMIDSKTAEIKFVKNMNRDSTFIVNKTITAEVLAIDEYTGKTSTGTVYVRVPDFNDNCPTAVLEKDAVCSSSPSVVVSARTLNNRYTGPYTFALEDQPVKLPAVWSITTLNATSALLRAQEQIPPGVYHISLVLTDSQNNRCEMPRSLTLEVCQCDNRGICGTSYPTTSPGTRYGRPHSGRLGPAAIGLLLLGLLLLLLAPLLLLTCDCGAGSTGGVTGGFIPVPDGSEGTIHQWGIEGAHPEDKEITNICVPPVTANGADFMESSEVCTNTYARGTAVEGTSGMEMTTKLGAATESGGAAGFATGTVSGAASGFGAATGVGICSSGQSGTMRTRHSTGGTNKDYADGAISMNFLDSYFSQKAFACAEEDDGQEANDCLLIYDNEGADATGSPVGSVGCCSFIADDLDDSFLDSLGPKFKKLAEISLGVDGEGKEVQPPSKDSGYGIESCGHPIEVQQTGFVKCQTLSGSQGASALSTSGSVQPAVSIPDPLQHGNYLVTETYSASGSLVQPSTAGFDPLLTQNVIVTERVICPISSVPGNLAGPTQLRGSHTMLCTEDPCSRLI
DAGLB inhibitor: blocks human DAGLB lipase activity | Q8NCG7 | HEK293T DAGLB membrane lysate, EnzChek fluorogenic substrate | inhibition, % at 5.17 µM | 0.059% of 340,000 active; in the data active = inhibition above about 34%;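 note: 0% = enzyme with vehicle and 100% = wells lacking enzyme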
NadD conf: confirmation of Staphylococcus aureus NadD inhibitors | shares compounds with NadD block | purified S. aureus NadD, colorimetric enzyme assay | AID 624309 | inhibition, % at 20 µM | 13% of 2,000 active; in the data active = inhibition mostly above about 42%, no sharp cut-off; inactive = mostly below about 42%
Starred values were filed as active, the others as inactive; . = no result shown.

SMILES	rCAG binder	NadD block	bovine MsrA act	MsrA inh	DSG3 Ab inh	DAGLB inhibitor	NadD conf
CC(C)c1ccc(/C=N/NC(=O)c2nnn(-c3nonc3N)c2CSC2=NCCS2)cc1	9	32*	-4	1	100	-1	22
CC(C)C[C@H]1COc2c(Cl)cccc2S(=O)(=O)N1	3	.	.	-1	.	.	.
N#CCC(=O)Nc1ccc(C(=O)OC(C(=O)Nc2ccc([N+](=O)[O-])cc2Br)c2ccccc2)cc1 (stereo not drawn)	31	46*	-8	0	87	-2	39
CCC(=O)Nc1c(C#N)c2nc3ccccc3nc2n1-c1ccccc1C	0	-1	-4	1	93	-2	.
CC(=O)c1c(C)oc2ccc(NS(=O)(=O)c3ccc(C)cc3)cc12	0	-5	-11	-1	100	-3	.
O=C1c2ccc(Cl)cc2S(=O)(=O)c2cccc(C(=O)N3CCN(c4ccc(Cl)cn4)CC3)c21	3	22	-5	1	99	3	.
COC(=O)c1sc(S(=O)(=O)Nc2ccc(C)cc2)c(C(=O)OC)c1C	14	-8	-5	1	100	-3	.
Cc1ccc(C(=O)Nc2cccc(C(F)(F)F)c2)cc1NC(=O)c1c[nH]c2cc(C(F)(F)F)ccc2c1=O	0	18	-2	-2	98	-1	.
N#CCC(=O)N/N=C/c1ccc(N2N=C(c3ccccc3)CC2c2ccccc2)cc1 (stereo not drawn)	18	49*	-4	4	96	3	26
O=C(NCC1CCN(C(=O)C(=O)c2cc3ccccc3o2)CC1)c1cc(C(F)(F)F)cc(C(F)(F)F)c1	5	.	.	2	.	.	.
O=C(O)Cc1sc(N/N=C\c2ccccc2)nc1-c1ccccc1	44*	47*	-5	1	83	9	55*
Nc1[nH]c2ccccc2c1C(=O)NC1CC1	4	.	.	.	.	.	.
CCOc1cc(/C=N\n2nnnc2N)ccc1O	0	-6	-2	4	105	4	.
O=C(Nc1cccc(Cl)c1)c1nc[nH]c1C(=O)NCCCCNC(=O)c1[nH]cnc1C(=O)Nc1cccc(Cl)c1	1	31*	1	0	85	4	5
C=CS(=O)(=O)N(Cc1ccccc1Br)[C@H](CO)CC(C)C	-2	-29	-2	-1	101	16	.
O=[N+]([O-])c1ccc(Nc2nc(N/N=C/c3cccc(F)c3)nc(N3CCCC3)n2)cc1	21	38*	-3	1	91	-2	-3
Clc1ccc(C(Cn2ccnc2)OCc2c(Cl)cccc2Cl)c(Cl)c1 (stereo not drawn)	3	33*	-2	1	96	-5	21
CCc1cccc2c1NC(=O)C21N2CCCC2C(C(=O)c2ccc3ccccc3c2)C12C(=O)Nc1ccccc12 (stereo not drawn)	17	39*	-10	0	102	2	52*
CCCc1c(C(=O)N/N=C/c2ccc(OCc3ccccc3)c(OC)c2)nnn1-c1nonc1N	0	35*	0	0	.	-1	17
CCOC1CCCc2oc(-c3ccsc3)c(-c3cnc(OC)nc3)c21 (stereo not drawn)	5	-2	-4	1	.	.	.
O=C(NC(=S)Nc1nc(-c2ccccc2)cs1)c1cncc(Br)c1	3	33*	-3	-1	97	-2	11
CCn1c(SCC(=O)Nc2oc(-c3ccccc3)c(-c3ccccc3)c2C#N)nnc1-c1ccco1	25	29*	-3	1	104	-2	44
C=CCN=C1NC(c2ccc(Cl)cc2)C(C(=O)OC)=C(C)N1Cc1cccc(C(F)(F)F)c1 (stereo not drawn)	7	.	.	0	.	.	.
N#CC1=C(N)n2c(s/c(=C\c3cccs3)c2=O)=C(C#N)C1c1cccs1 (stereo not drawn)	51*	49*	-3	2	102	1	5
CCOc1ccc(S(=O)(=O)N2CN(c3cccc(C(C)=O)c3)c3nc4ccccc4nc32)cc1	12	30*	-7	2	.	0	8
SMILES	rCAG binder	NadD block	bovine MsrA act	MsrA inh	DSG3 Ab inh	DAGLB inhibitor	NadD conf
O=C(NCc1ccco1)c1cccc2c1C(=O)c1ccc(/C=C/c3ccccc3)cc1S2(=O)=O	39*	48*	-4	3	94	8	46*
O=C(C(=O)N1CCCN(Cc2ccc(F)cc2)CC1)c1ccccc1	-1	.	.	-1	.	.	.
CC(=O)Nc1nc(-c2ccc(Br)s2)cs1	3	1	-4	-1	.	1	.
CC1CCCCC1NC(=O)COC(=O)c1c2c(nc3ccccc13)/C(=C\c1ccco1)CC2 (stereo not drawn)	54*	79*	-1	1	115	16	51*
Brc1ccc(CNc2ccc3ncccc3c2)cc1	3	-7	-3	0	118	-3	.
Cc1cc2[nH]c(=O)c(=O)[nH]c2cc1S(=O)(=O)N1CCN(c2cccc(C(F)(F)F)c2)CC1	16	31*	-11	1	103	-1	50*
O=C(c1cccc(C(F)(F)F)c1)N1CC[C@H]2[C@H](CCCN2Cc2ccc(F)cc2)C1	-1	.	.	.	.	.	.
Cc1cccc(CN2CCN(C3CN(Cc4cn(Cc5cccc(Cl)c5)nn4)S(=O)(=O)C3)CC2)c1 (stereo not drawn)	0	-6	1	0	.	.	.
COc1ccc(CC(N)c2csc(NC(=O)c3cc(C(C)(C)C)oc3C)n2)cc1 (stereo not drawn)	16	33*	2	-2	.	.	-5
O=C(CCC1CCN(Cc2nccs2)CC1)Nc1ccccc1	4	-3	0	-1	105	-4	.
Oc1ccc(C[C@H]2CNC(=S)N2CC2CCCN2C[C@H](Cc2ccc(O)cc2)N2C[C@H](Cc3ccc(O)cc3)N(CC3CCCCC3)C2=S)cc1 (stereo partly drawn)	15	48*	-7	1	114	13	47
O=C1O[C@H]([C@@H](O)CO)C(O)=C1O	-2	35*	-1	2	104	3	2
Cc1noc(/C=C/c2ccco2)c1S(=O)(=O)N1CCC(C(=O)N2c3ccccc3CC2C)CC1 (stereo not drawn)	19	39*	-1	4	94	-18	6
CN1C(c2ccccc2)CC(C)(O)CC1c1ccccc1 (stereo not drawn)	1	.	.	0	.	.	.
Cc1noc(C)c1S(=O)(=O)NC(=O)C1(C)CCN1C(=O)CC(c1ccccc1)c1ccccc1 (stereo not drawn)	20	-2	-1	-1	.	.	.
O=[N+]([O-])c1ccccc1S(=O)(=O)Nc1ccc(S(=O)(=O)Nc2nccs2)cc1	4	-6	-4	-1	.	-2	.
C=CC#CC[N+]1(CC#Cc2ccccc2)CCOCC1	20	44*	-2	0	231	1	47
O=c1c2ccccc2sn1-c1ccc(S(=O)(=O)N2CCCCC2)cc1	4	31*	-2	0	89	4	12

Screening data: PubChem BioAssay, several laboratories
